Screens: PubChem BioAssay, National Center for Advancing Translational Sciences (NCATS)
RORg inh: ROR gamma (mouse) transcription inhibition | P51450 | Drosophila S2 Gal4-RORgamma UAS-luciferase reporter, 20 h | Potency, µM (series often up to 53.6 µM), for inactives: top-dose activity change, negative = inhibition, most hits filed as inhibitors | 5.4% of 310,000 active | AID 2551; further: potency means the concentration at half of the fitted maximal effect; nearly all actives have a fitted effect of over 60% in size
Target sequence (P51450 whole entry, looked up, the tested form may be a part): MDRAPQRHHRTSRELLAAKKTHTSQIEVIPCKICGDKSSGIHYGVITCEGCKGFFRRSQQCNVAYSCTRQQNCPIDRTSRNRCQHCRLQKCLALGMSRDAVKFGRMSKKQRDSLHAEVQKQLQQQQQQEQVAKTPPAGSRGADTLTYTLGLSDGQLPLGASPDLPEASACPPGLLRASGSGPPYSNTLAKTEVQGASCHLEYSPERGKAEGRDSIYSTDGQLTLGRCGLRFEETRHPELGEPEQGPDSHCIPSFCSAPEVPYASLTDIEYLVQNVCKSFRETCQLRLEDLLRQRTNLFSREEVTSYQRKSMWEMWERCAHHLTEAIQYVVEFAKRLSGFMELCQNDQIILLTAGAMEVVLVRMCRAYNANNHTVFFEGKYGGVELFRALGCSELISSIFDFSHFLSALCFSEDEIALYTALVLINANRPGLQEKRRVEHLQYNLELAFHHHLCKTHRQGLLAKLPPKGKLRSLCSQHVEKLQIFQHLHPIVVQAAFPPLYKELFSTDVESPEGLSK
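A Gal4/UAS one-hybrid system in insect cells: metallothionein-promoter Gal4–ROR gamma fusion plus Photinus luciferase reporter. Copper sulfate 700 uM final, 20 hr ambient incubation, luminescent detection after 10 min with reagent.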
VP16 counter: Gal4-VP16 reporter inhibition counter-screen; 3.5% of 310,000 active; Drosophila S2 Gal4-VP16 UAS-luciferase, luminescence, 20 h; AID 2546; Potency, µM (titrated, usually from 53.6 µM), inactives show at the top dose activity, negative = inhibition, hits mostly inhibitors;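 further: Gal4-VP16 expression switched on by copper sulfate through the metallothionein promoter; potency means the concentration at half of the fitted maximal effect; nearly all actives have a fitted effect of over 50% in size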
TrxR1 inh: inhibitors of rat thioredoxin reductase 1; recombinant rTrxR1, NADPH fluorescence consumption, selenite substrate; 1% of 390,000 active; O89049; Potency, µM (series often up to 114 µM), without a hit: top-dose activity change, negative = inhibition, usual class: inhibitors; AID 588453; further: potency means the concentration at half of the fitted maximal effect; nearly all actives have a fitted effect of over 65% in size
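Rat TrxR1 (90 nM in the dispensed reagent) was pre-reduced with 400 uM NADPH for 5 min at room temperature, then incubated with compound for 15 min. After 400 uM selenite was added, NADPH fluorescence (Ex 340/Em 450 nm) was followed for 8 min.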
FBPA coupling cs: counter-screen for Giardia aldolase inhibitors: coupling enzyme system; coupling enzyme system counterscreen, AmpLite Red fluorescence; activity change, negative = inhibition, % at 58.2 µM, hits read low; 0.67% of 290,000 active; in the data active means activity change below about -30%
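Compounds tested against the coupling enzymes alone at 57.5 uM final; readout was AmpLite Red fluorescence (525/598 nm) after 20 min at RT.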
TrxR1 substrate: substrates of rat thioredoxin reductase 1; O89049; purified TrxR1 substrate turnover, NADPH consumption readout; Potency, µM (series often up to 114 µM), for inactives: top-dose activity change, negative = substrate turnover; 0.01% of 390,000 active; further: potency means the concentration at half of the fitted maximal effect; nearly all actives have a fitted effect of over 50% in size
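Rat TrxR1, dispensed at 90 nM, was prereduced with 400 uM NADPH (final) for 5 min at ~22 deg C, then incubated with compound 15 min before 400 uM selenite. A first-read NADPH fluorescence drop versus no-compound background flagged substrates.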
GALK inh: blocks human galactokinase activity; AID 1868; P51570; Purified GALK, Kinase-Glo residual ATP luminescence; 0.007% of 270,000 active; Potency, µM (series often up to 57.5 µM), for inactives: at the top dose activity change, negative = inhibition, most hits filed as inhibitors; further: potency means the concentration at half of the fitted maximal effect
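Luminescence from leftover ATP (Ultra-Glo luciferase/luciferin) served as read-out after a 1 h room-temperature reaction of 5 nM GALK with 35 uM ATP and 100 uM galactose.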
Numbers without * were called inactive; ? = inconclusive; . = no result given; [ ] = remark or other dose. This is a sample that favours compounds with a hit; in the whole collection about 5.9% have one here. Unless noted, the call rests on the fitted dose curve; in most records, active means well fitted curve in the direction sought with a large enough effect; inconclusive means small, poorly fitted or top-dose-only effect, or another doubt; inactive means no such curve, though single readings can be large; an effect the other way counts as inactive or inconclusive. On the % scale 0 is the no-effect control and ±100 the full control effect.

SMILES	RORg inh	VP16 counter	TrxR1 inh	FBPA coupling cs	TrxR1 substrate	GALK inh
O=S(=O)(NCC(c1ccco1)S(=O)(=O)c1cccs1)c1ccccc1 (stereo unspecified)	.	.	15.8µM*	.	2.4%[57.1 µM]	.
N#Cc1c2n(c3c(=S)nc[nH]c13)CCCCC2	3.55µM*	17.8µM*	?	-0.1	-17.5%	-0.6%
C=C(C)Cn1c(=S)[nH]c2ccccc2c1=O	3.98µM*	11.2µM*	64.3%	0.5	113.9%	-1.2%
O=C(CC1C(=O)NCCN1C(=O)Nc1ccc(F)cc1)Nc1ccc(F)cc1 (stereo unspecified)	37.9%	1.1%	2.3%[57.1 µM]	-1.8	9.1%[57.1 µM]	3.5%
O=S(=O)(Nc1cc2nc3ccccc3nc2n1Cc1ccccc1)c1ccc(Cl)cc1	?	?	-7.9%	-55.1*	?	-0.5%
COc1cccc(/C=C2\SC(=S)N(CCCC(=O)NC3=NCCS3)C2=O)c1	0.562µM*	0.708µM*	19.8%	1.8	8.2%	3.8%
O=C(COc1ccccc1)Nc1cccc(-c2nc3cc4ccccc4cc3[nH]2)c1	1µM*	2µM*	27.5%	-4.8	107.4%	7.5%
O=C(Nc1nnc(Cc2ccc(Cl)cc2)s1)C1CCCO1 (stereo unspecified)	10.3%	?	-8.3%	0.3	-8.6%	1.1%
O=C(NCCCO)c1ccc2nc(-c3ccco3)c(-c3ccco3)nc2c1	-16.9%	-5.2%	2.82µM*	-29.1	-8.6%	-2.0%
CCc1noc(C)c1C(=O)Nc1nc2c(F)cc(F)cc2s1	.	.	7.5%	.	-5.0%	.
Cc1nc(Nc2ccccc2)c2nc(-c3ccccc3)n(CCN3CCOCC3)c2n1	-24.3%	-2.5%	.	-0.6	.	.
CNC(=S)N/N=C/c1c(C)nn(-c2ccc(F)cc2)c1Cl	2.82µM*	7.08µM*	14.2%	0.2	6.0%	1.6%
COc1ccc(C)cc1S(=O)(=O)n1cnc(C)c1	4.3%[1.91 µM]	6.7%	9.1%[57.1 µM]	-0.4	-7.2%[57.1 µM]	4.7%
O=c1cccccc1NCc1ccccc1	1.6%	?	-24.2%	-38.7*	-8.2%	0.9%
O=C(CCc1ccc(O)c(O)c1)NNC(=S)Nc1ccc(Br)cc1Cl	11.2µM*	?	-17.9%[57.1 µM]	-3.9	4.0%[57.1 µM]	0.0%
Cn1c(=O)c2sccc2n2c(CCC(=O)NCc3ccc(F)cc3)nnc12	.	.	23.8%	.	6.4%[2.29 µM]	.
CC(C)C1NC(=S)N(C2CCCCC2)C1=O (stereo unspecified)	6.31µM*	?	4.0%	7.6	-0.4%	.
COc1ccc(/C=N/Nc2cc(C)nc(-n3nc(C)cc3C)n2)c(OC)c1	0.199µM*	0.282µM*	-19.9%	-0.9	-13.7%	.
S=C1NC(c2ccccc2)=NCN1c1ccccc1	10µM*	0.8%	15.2%[57.1 µM]	2.7	1.2%[57.1 µM]	0.4%
CCC1(C)N=C(c2ccc3c(c2)OCO3)CC(c2ccccc2O)N1 (stereo unspecified)	?	9.4%	?	-0.5	6.0%[57.1 µM]	-2.6%
Cc1cc(C)c(OCC(=O)Nc2ccc(S(=O)(=O)N3CCOCC3)cc2)c(C)c1	11.2µM*	?	16.3%	.	2.6%	4.6%
COc1ccc(NC(=O)COC(=O)CCc2nc3ccccc3c(=O)[nH]2)c(OC)c1	.	.	9.5%	.	0.7%	.
O=C(O)c1cc(-c2cccnc2)nc2ccccc12	6.3%	-4.4%	29.2%[57.1 µM]	-0.9	7.4%[57.1 µM]	4.2%
COc1ccc(C(=O)NC(Oc2ccccc2)C(Cl)(Cl)Cl)cc1 (stereo unspecified)	-37.3%	-29.7%	11.2µM*	1.0	-2.1%	1.3%
O=C(N/N=C/c1sc2ccccc2c1O)c1cccc2ccccc12	1.78µM*	4.47µM*	1.4%[57.1 µM]	3.7	-9.5%	1.8%
SMILES	RORg inh	VP16 counter	TrxR1 inh	FBPA coupling cs	TrxR1 substrate	GALK inh
Cc1nc2ccccc2nc1N1CCCC1	-7.6%	0.6%	20.9%	3.6	4.1%	5.3%
CC(C)=C1C2CCC1C1C(=O)N(c3ccc(C)c(C)c3)C(=O)C21 (stereo unspecified)	1.3%	-21.6%	17.3%[57.1 µM]	-1.1	-9.4%	0.4%
O=C(NNC(=S)Nc1ccccc1)c1cc(Br)ccc1Cl	0.794µM*	-16.0%	-23.4%	.	-5.0%	-1.4%
Cc1ccc(Cl)cc1NC(=O)c1cc2ccccc2cc1O	5.01µM*	2.82µM*	-0.7%	-3.6	2.7%	.
Cc1ncc(COP(=O)(O)O)c(CN)c1O	6.4%	-0.1%	.	.	.	.
Cn1c(CCc2nc3ccccc3[nH]2)nnc1SCC#N	14.1µM*	?	5.1%[57.1 µM]	-5.6	1.0%[57.1 µM]	-1.7%
COc1ccc(CC(=O)N(C)Cc2ccc(C(C)(C)C)cc2)cc1S(=O)(=O)N1CCOCC1	17.0%	5.1%	-9.9%	.	-6.2%	-8.6%
N#Cc1c(-c2ccco2)cc(-c2ccccn2)nc1N	10µM*	11.2µM*	?	-5.2	206.1%[57.1 µM]	0.1%
Cc1ccc(-n2c(C)nn(CC#N)c2=O)cc1	6.8%	3.7%	11.5%[57.1 µM]	2.2	5.6%[57.1 µM]	-1.8%
O=C(c1ccc2c(=O)n(Cc3ccco3)c(=S)[nH]c2c1)N1CCN(c2ccccc2)CC1	?	-3.5%	-29.2%	0.1	-15.7%	-3.2%
COC(=O)C1=C(C)N(Cc2ccc(OC)cc2)C(=O)/C1=C\c1ccco1	?	6.8%	35.5µM*	1.6	-7.6%	6.9%
Cc1ccc(N(C)C(=O)c2sc3nc4n(c(=O)c3c2C)CCCC4)cc1C	.	.	21.0%	.	70.5%	.
CCN(CC)C(=O)Cn1c(=O)c2ccccc2n2c(=S)sc(-c3cccc(C)c3)c12	-15.1%	-17.7%	-9.0%	3.0	-10.3%	-2.9%
COc1ccc(CNc2nc(-c3ccccc3)nn2S(=O)(=O)c2ccccc2)cc1	.	.	19.8%	.	0.0%	.
O=C(CN1C(=O)/C(=C/c2ccc(Cl)cc2)SC1=S)NC1C=CS(=O)(=O)C1 (stereo unspecified)	-24.7%	?	33.5%	0.2	4.5%	4.9%
Cc1cc2nc(CCN(C(=S)NCC(C)C)C3CCCC3)[nH]c2cc1C	7.08µM*	?	18.6%	0.9	-2.9%[57.1 µM]	-3.3%
O=C(CCCSc1ccccc1)Nc1nc(-c2ccccn2)cs1	10µM*	?	2.1%	1.4	-2.7%	1.5%
CCc1ccccc1NC(=O)c1nnn(CC(=O)Nc2cccc(C)c2C)c1N	-24.2%	-3.5%	3.7%	0.9	8.3%	-4.6%
CC1(C)CC(NCc2ccccc2)CCO1 (stereo unspecified)	12.0%	-4.8%	-1.0%[57.1 µM]	2.5	8.0%[57.1 µM]	-2.9%
Fc1ccc(-c2n[nH]c(=S)n2Cc2ccccc2)cc1	2.82µM*	11.2µM*	-34.6%[57.1 µM]	3.3	12.5%[57.1 µM]	8.0%
Cn1ccsc1=NC(=O)c1ccc(Cl)c([N+](=O)[O-])c1	-9.7%	-6.9%	12.5%	-1.3	2.5%	0.0%
CCOC(=O)C1=C(C)C(c2ccccc2OC)NC(=S)N1 (stereo unspecified)	2.82µM*	0.0%	-5.6%	-0.4	-1.4%	.
